Experimental data taken from PubChem BioAssay (NCATS).

What follows are compounds tested against Catechol O-methyltransferase (Homo sapiens) (UniProt P21964) (assay: Confirmatory Screen for Target Class Profiling of Small Molecule Inhibitors of Methyltransferases (AID 1745852)). Conditions: MTase-Glo luminescence, SAH detection, recombinant enzyme; measured here: COMT max response; stronger effect = lower value.
Sequence of Catechol O-methyltransferase (Homo sapiens) (P21964 whole entry, looked up): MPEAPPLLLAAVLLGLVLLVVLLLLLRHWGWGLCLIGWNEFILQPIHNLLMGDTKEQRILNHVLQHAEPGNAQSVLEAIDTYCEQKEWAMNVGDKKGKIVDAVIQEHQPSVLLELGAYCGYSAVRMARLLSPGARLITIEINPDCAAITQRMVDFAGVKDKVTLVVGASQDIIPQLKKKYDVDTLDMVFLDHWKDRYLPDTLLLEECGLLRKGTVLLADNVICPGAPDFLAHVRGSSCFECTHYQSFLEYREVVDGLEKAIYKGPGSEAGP
`CN1C(=O)C(c2ccccc2)CC12CCN(c1ccnc(N)n1)CC2` (stereo unspecified) showed an activity of 6.59%. `Cn1c(=O)n(C)c2cc(S(=O)(=O)N3CCN(C4CCCCC4)CC3)ccc21` showed an activity of -4.43%. `O=C1c2ccccc2C(=O)c2cc(S(=O)(=O)NCCO)ccc21` gave an activity of -11%. Compound `Cc1ccc2c(c1)c(-n1cccc1)c1n2CC(C)(C(=O)NCCC(C)C)N(Cc2cccnc2)C1=O` (stereo unspecified) has an activity of 4.4%. `Cn1cc2c3c(cccc31)CN(C(=O)c1ccccc1F)CC2` showed an activity of -1.46%. `Cc1ccccc1-c1[nH]nc2ncc(-c3c(C)noc3C)nc12` showed an activity of -14.4%. `Cc1ccc(NS(=O)(=O)c2ccc3c(c2)[C@H]2C=CC[C@H]2[C@@H](c2cccc(Cl)c2)N3)c(C)c1` gave an activity of -11.2%. For `C1=C(c2nc(-c3ccncc3)cc3c2ccn3Cc2cccnc2)CCOC1`, the activity was -19%. `COc1ccccc1N1CCN(S(=O)(=O)c2cccc3c2C(=O)c2ccccc2C3=O)CC1` showed an activity of -3.23%. Compound `Cc1cc(C)c(NS(=O)(=O)c2ccc3c(c2)n(C)c(=O)n3C)c(C)c1` has an activity of 0.505%. For `COc1ccc(-c2cc3nc4c(c(=O)n3[nH]2)CN(C(=O)CN(C)S(=O)(=O)c2cnc[nH]2)CC4)cc1`, the activity was -19.9%. In the case of `Cc1ccc(C(=O)O)c2c1N[C@H](c1cccc(Cl)c1)C1CC=CC21` (stereo partly specified), the activity is reported as 2.41%. Compound `CCCC1c2cccn2CCN1C(=O)Nc1cc(Cl)ccc1C` (stereo unspecified) has an activity of 1.08%. In the case of `COc1ccc(CN2C(=O)c3cc4ccccc4n3CC2(C)C(=O)NCc2ccccc2)cc1OC` (stereo unspecified), the activity is reported as 4.11%. Compound `COc1cccc(CNC(=O)c2sc(=S)n3c2[nH]c(=O)c2cc4c(cc23)OCO4)c1` has an activity of -25.7%. `CCc1ccc(NS(=O)(=O)c2ccc3c(c2)n(C)c(=O)n3C)cc1` gave an activity of 4.08%.
